Source: PubChem BioAssay (NCI)
Compounds without any hit were thinned out: in the full panel of roughly 83,000, 20% have a hit.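 Assay: single dose, 48 h. Readout: percent growth (0 = no net growth; negative = cell death). Active: <10.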 Active and inactive are the calls of the source.

Columns and labels:
Assay in all cases: NCI-60 one-dose screen, 48 h (100 = growth as untreated, 0 = no growth, -100 = all killed)
Conditions in all cases: 10 µM unless noted
SR leukemia = test system: SR leukemia
RPMI-8226 leukemia = test system: RPMI-8226 leukemia
OVCAR-8 ovarian = test system: OVCAR-8 ovarian
OVCAR-5 ovarian = test system: OVCAR-5 ovarian
OVCAR-4 ovarian = test system: OVCAR-4 ovarian
SK-OV-3 ovarian = test system: SK-OV-3 ovarian
IGROV1 ovarian = test system: IGROV1 ovarian
OVCAR-3 ovarian = test system: OVCAR-3 ovarian
HS 578T breast = test system: HS 578T breast
NCI/ADR-RES ovarian = test system: NCI/ADR-RES ovarian

Measured: growth

CN1C(=O)N(C)C2C1NC(=S)N2/N=C/C=C/c1ccccc1[N+](=O)[O-] (stereo not given)
inactive: SR leukemia 15.2% | OVCAR-8 ovarian 36.3% | OVCAR-5 ovarian 74.9% | OVCAR-4 ovarian 51.1% | SK-OV-3 ovarian 27% | IGROV1 ovarian 44.3% | HS 578T breast 17.1% | NCI/ADR-RES ovarian 29.1%
active: RPMI-8226 leukemia 2.85% | OVCAR-3 ovarian 8.13%

O=C(CN1C(=O)/C(=C/c2ccco2)SC1=S)NCCc1c[nH]c2ccc(F)cc12
inactive: SR leukemia 111% | RPMI-8226 leukemia 97.8% | OVCAR-8 ovarian 105% | OVCAR-5 ovarian 105% | OVCAR-4 ovarian 99.7% | SK-OV-3 ovarian 93.7% | IGROV1 ovarian 104% | OVCAR-3 ovarian 110% | HS 578T breast 95.9% | NCI/ADR-RES ovarian 99.1%

CCN1C(=S)N(CC)C2C1NC(=S)N2/N=C/C=C/c1ccccc1OC (stereo not given)
active: OVCAR-3 ovarian -48% | NCI/ADR-RES ovarian -9.38%
inactive: SR leukemia 15.2% | RPMI-8226 leukemia 24.6% | OVCAR-8 ovarian 12.5% | OVCAR-5 ovarian 27.2% | OVCAR-4 ovarian 44.2% | SK-OV-3 ovarian 35% | IGROV1 ovarian 19.5% | HS 578T breast 16.3%

COc1cc(C(=O)/C=C/c2c(-c3cccs3)nc3ccccn23)cc(OC)c1OC
active: RPMI-8226 leukemia -9.49% | OVCAR-8 ovarian 9.84% | SK-OV-3 ovarian 3.6% | OVCAR-3 ovarian -36.5% | HS 578T breast -1.24% | NCI/ADR-RES ovarian -15.6%
inactive: SR leukemia 13.8% | OVCAR-5 ovarian 18.4% | OVCAR-4 ovarian 13.1% | IGROV1 ovarian 13.1%

Cc1cc2oc(=O)cc(CP(=O)(O)O)c2cc1O
inactive: SR leukemia 106% | RPMI-8226 leukemia 118% | OVCAR-8 ovarian 99.5% | OVCAR-5 ovarian 94% | OVCAR-4 ovarian 103% | SK-OV-3 ovarian 105% | IGROV1 ovarian 91.6% | OVCAR-3 ovarian 102% | HS 578T breast 94.5% | NCI/ADR-RES ovarian 105%

COc1ccc2nc3ccccc3c(NCc3ccccc3)c2c1
active: SR leukemia 4.27% | RPMI-8226 leukemia -30.9%
inactive: OVCAR-8 ovarian 28.2% | OVCAR-5 ovarian 29% | OVCAR-4 ovarian 40.8% | SK-OV-3 ovarian 44.5% | IGROV1 ovarian 16.4% | OVCAR-3 ovarian 41% | HS 578T breast 25.2% | NCI/ADR-RES ovarian 18.3%

CCC/C(=N\NC(N)=O)C(OC)OC
inactive: SR leukemia 120% | RPMI-8226 leukemia 121% | OVCAR-8 ovarian 98.6% | OVCAR-5 ovarian 97.1% | OVCAR-4 ovarian 89% | SK-OV-3 ovarian 116% | IGROV1 ovarian 123% | OVCAR-3 ovarian 104% | HS 578T breast 125% | NCI/ADR-RES ovarian 99.6%

S=c1[nH]c2cc(Cl)ccc2o1
inactive: SR leukemia 48.5% | RPMI-8226 leukemia 81.5% | OVCAR-8 ovarian 115% | OVCAR-5 ovarian 92.5% | OVCAR-4 ovarian 103% | SK-OV-3 ovarian 108% | IGROV1 ovarian 118% | OVCAR-3 ovarian 114% | HS 578T breast 88.6% | NCI/ADR-RES ovarian 106%

COC1=CC(c2ccc[nH]2)=N/C1=C\c1[nH]c(C)c(CC(=O)OCc2ccccc2)c1C
active: SR leukemia -25.5% | RPMI-8226 leukemia -41.1% | OVCAR-8 ovarian 9.46% | OVCAR-5 ovarian 9.74% | IGROV1 ovarian -3.67% | OVCAR-3 ovarian -49.5% | HS 578T breast -6.47% | NCI/ADR-RES ovarian 1.3%
inactive: OVCAR-4 ovarian 10.5% | SK-OV-3 ovarian 11%

COc1cc(/C=C2\CN(S(=O)(=O)c3ccc(C)cc3)C/C(=C\c3cc(CN4CCCCC4)c(O)c(OC)c3)C2=O)cc(CN2CCCCC2)c1O
inactive: SK-OV-3 ovarian 115%
active: SR leukemia -14.6% | RPMI-8226 leukemia -39.3% | OVCAR-8 ovarian -66.4% | OVCAR-5 ovarian -86.5% | OVCAR-4 ovarian -72.7% | IGROV1 ovarian -67% | OVCAR-3 ovarian -89.4% | HS 578T breast -33.4% | NCI/ADR-RES ovarian -47.2%

COc1ccc2c(O)c(/C=C3\N=Nc4ccccc43)oc2c1C[C@H]1CCNC[C@H]1F
inactive: RPMI-8226 leukemia 60.4% | OVCAR-8 ovarian 61% | OVCAR-5 ovarian 35.4% | OVCAR-4 ovarian 57.6% | SK-OV-3 ovarian 69% | IGROV1 ovarian 62.7% | OVCAR-3 ovarian 66.4% | HS 578T breast 54.7% | NCI/ADR-RES ovarian 82.4%
active: SR leukemia -23.4%

O=C1NC(=O)c2c1c1c3ccccc3[nH]c1c1oc3cc(Br)ccc3c21
inactive: SR leukemia 24.4% | RPMI-8226 leukemia 63.1% | OVCAR-8 ovarian 81.8% | OVCAR-5 ovarian 98.9% | OVCAR-4 ovarian 77.4% | SK-OV-3 ovarian 93.8% | IGROV1 ovarian 36.2% | OVCAR-3 ovarian 89.9% | HS 578T breast 77.3% | NCI/ADR-RES ovarian 77.3%

CC1(C)CC[C@]2(C(=O)N3CCOCC3)CC[C@]3(C)C(=CC[C@@H]4[C@@]5(C)C/C(=C/c6ccncc6)C(=O)C(C)(C)[C@@H]5CC[C@]43C)[C@@H]2C1
active: SR leukemia -31.3% | RPMI-8226 leukemia -33.5%
inactive: OVCAR-8 ovarian 34% | OVCAR-5 ovarian 30.3% | OVCAR-4 ovarian 14.2% | SK-OV-3 ovarian 28.9% | IGROV1 ovarian 33.1% | OVCAR-3 ovarian 16.1% | HS 578T breast 27.5% | NCI/ADR-RES ovarian 26.2%
